# PGE2 EP2 inh = EP2 receptor (human) inhibition. inhibition, % at 25 µM. P43116. 260,000 compounds, 0.52% hits. C6 glioma cells expressing human EP2, cAMP TR-FRET; cells stimulated with saturating PGE2;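 active = percent inhibition above 40 after rounding to a whole number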;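 also: rat C6 glioma host cells with rolipram phosphodiesterase inhibitor present; the protocol text gives 20 µM as final concentration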
# Target sequence (P43116 whole entry, looked up): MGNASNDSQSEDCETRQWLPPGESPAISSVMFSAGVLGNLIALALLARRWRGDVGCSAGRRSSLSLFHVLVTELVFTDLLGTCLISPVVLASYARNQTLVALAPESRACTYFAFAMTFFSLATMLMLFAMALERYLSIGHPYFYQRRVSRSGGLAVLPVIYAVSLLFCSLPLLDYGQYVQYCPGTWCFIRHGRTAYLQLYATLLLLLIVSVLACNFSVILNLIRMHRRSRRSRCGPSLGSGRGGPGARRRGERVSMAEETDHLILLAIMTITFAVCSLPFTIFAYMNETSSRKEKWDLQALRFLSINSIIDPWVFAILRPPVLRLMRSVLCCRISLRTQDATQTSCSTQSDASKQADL
# S1P4 agonist = activates the human S1P4 receptor; activation, % at 4.98 µM; 220,000 compounds, 0.35% hits; O95977; S1P4-expressing cell line, agonist reporter assay; in the data active = activation above about 11%;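 also: 0% = DMSO vehicle and 100% = reference agonist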
# S1P4 antag = human S1P4 receptor antagonism | O95977 | S1P4-expressing cells, antagonist mode, reporter read-out | inhibition, % at 4.98 µM | 220,000 compounds, 0.26% hits | AID 1510; in the data active = inhibition above about 29%;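 also: 0% = wells stimulated with agonist and 100% = vehicle wells without agonist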
# S1P3 antag = S1P3 (human) receptor antagonism; Q99500; CHO S1P3 NFAT-BLA reporter, FRET fluorescence, antagonist mode; inhibition, % at 4.98 µM; 170,000 compounds, 0.27% hits; AID 485;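 active = inhibition above the plate cutoff, the mean inhibition of test wells on that plate plus 3 SD, cut at about 28% in these data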;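 also: cells challenged with S1P at its EC80 of 0.8 µM; blue over green emission ratio from cleaved BLA substrate after 4 h stimulation; 0% = S1P-stimulated wells and 100% = unstimulated DMSO-only wells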
# EP2 mod = modulates human prostaglandin E2 receptor EP2 signaling; EP2-expressing cells, cAMP HTRF FRET, PGE2 co-stimulation; induction, % at 25 µM; P43116; 260,000 compounds, 0.83% hits;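 active = compounds whose cAMP rise, as percent of the full-agonist control response, exceeds 60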;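 also: rat C6 glioma line stably carrying human EP2 under a CMV promoter; the protocol text gives 20 µM as final concentration; 100% = response of wells given 1 µM PGE2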
# An asterisk follows results filed as active; · = no result given; ! = not confirmed by another sample. Sampled rows, rich in hits. Any-hit rate of the full collection: about 1.9%.
SMILES,PGE2 EP2 inh,S1P4 agonist,S1P4 antag,S1P3 antag,EP2 mod
COc1cc(NS(=O)(=O)c2ccc(NC(=S)NC(=O)c3sc4ccccc4c3Cl)cc2)nc(OC)n1,126*,5,-9,-10,-3
CCN(C(=O)c1cccc(Cl)c1)c1nnc(-c2cccnc2)s1,10,·,·,·,1
Cc1nc2sccn2c1CN1CCc2sccc2C1C (centres undefined),12,·,·,·,-43
Cc1ccc(S(=O)(=O)Oc2ccccc2/C=N/NC(N)=S)cc1,17,-2,8,·,-8
CCOC(=O)c1c(NC(=S)Nc2ccccc2)sc(C)c1C,9,0,-16,·,22
Fc1ccc(Cn2cccc2C2=NC(c3ccccc3)CO2)cc1 (centres undefined),1,0,-16,-6,61*
C[C@@]12C[C@H](O)[C@@H]3[C@H](CCC4=CC(=O)CC[C@]43C)[C@H]1CC[C@H]2c1csc(N)n1,66*,·,·,·,-24
COC(=O)NCC(c1ccco1)N1CCN(c2ccc(OC)cc2)CC1 (centres undefined),6,0,2,-14,-5
CCCCSc1nnc(-c2c[nH]c3ccccc23)n1C,9,1,3,101*,-2
Nc1nc(-c2ccc3ccccc3c2)cc(-c2cc(-c3ccc4ccccc4c3)nc(N)n2)n1,51*,·,·,·,6
COc1ccc(OC)c(-c2cc(C(=O)O)c3cc4ccccc4cc3n2)c1,55*,·,·,·,6
Cn1c(=O)c2c(nc(S(C)(=O)=O)n2C)n(C)c1=O,12,·,·,·,-18
CCCn1c2ccc(F)cc2c2n[nH]c(=S)nc21,10,·,·,·,-30
CN1c2cccc3cccc(c23)N(C)C1c1cccs1,5,-2,2,·,64*
C=CCn1c2cc(C)sc2c2cnn(Cc3ccccc3F)c(=O)c21,·,·,·,·,63*
N#C/C(=C\c1ccc(F)cc1)c1nc(-c2ccco2)cs1,9,2,-22,4,61*
COC(=O)c1sccc1NC(=O)/C=C/c1c(Cl)cccc1Cl,21,-1,-24,·,28
CCOC(=O)c1c(C)nc2ccccn12,8,-1,-14,70*,24
CCOC(=O)c1c(-c2ccc(C)cc2)csc1NC(=O)CC,6,·,·,·,78*
CCc1cccc2[nH]c3cc([N+](=O)[O-])ccc3c12,7,1,-1,-4,65*
COc1ccc(-c2ccc(=O)n(CC3CCN(C(=O)c4ccc(F)c(F)c4)CC3)n2)cc1,·,·,·,·,-43
Cn1c(=O)c2[nH]c(CN3CCN(CCO)CC3)nc2n(C)c1=O,11,·,·,·,-6
O=C(Nc1nc2c(Cl)ccc(Cl)c2s1)c1ccco1,70*,-2,-18,-14,-17
O=C(Nc1ccc(N2CCOCC2)cc1)Nc1ccc2nc(-c3ccco3)c(-c3ccco3)nc2c1,18,-2,1,57*,-29
Nc1ccccc1NC(=O)CN1CCOCC1,15,·,·,·,4
SMILES,PGE2 EP2 inh,S1P4 agonist,S1P4 antag,S1P3 antag,EP2 mod
COc1cc(NS(=O)(=O)c2ccc(NC(=S)NC(=O)c3sc4cc(F)ccc4c3Cl)cc2)nc(OC)n1,95*,2,-22,10,-3
CCOc1ccc2[nH]c(=O)c(CN(CCO)C(=S)NCCCN(C)C)cc2c1,5,·,·,·,-58
Cc1cc(C)c2cc(C)c3nnc(SCC(=O)N4CCC(C)CC4)n3c2c1,13,·,·,·,-27
O=C(OCCNC(=O)c1cc2ccccc2oc1=O)c1cccnc1,10,0,-2,3,64*
CC(=O)[C@@]1(O)CC[C@H]2[C@@H]3C[C@H](C)C4=CC(=O)CC[C@]4(C)[C@H]3CC[C@@]21C,13,1,-17,4,27
CCCCCCCCn1cnc2c(N)c(C)c(C)cc21,3,-3,-4,·,62*
CC(=O)C1=C(S(=O)(=O)c2ccc(C)cc2)CS(=O)(=O)C1,97*,2,-6,-5,-62
O=c1oc2c3c4c(cc2s1)CCCN4CCC3,3,2,0,·,73*
CN1CCN(CC(=O)N2N=C(c3cccc(NS(C)(=O)=O)c3)CC2c2ccco2)CC1 (centres undefined),6,·,·,·,12
Nc1cc2c(nc3c4ccccc4c(N)cc3[n+]2-c2cccc3ccccc23)c2ccccc12 (tested in a mixture with another compound),54*,·,·,·,-9
Cc1ccc(Cl)cc1NC(=O)C(=O)N1CCCCC1,2,-3,12,-9,15

# Screening results from PubChem.
